# Laboratory results reported in the supplement of paper PMC11417369.
# The full ranking holds about 25,000 sequences; the median of “ln(normalized median fluorescence intensity)” is about 9.3, and the highest 2% start at about 10. The sample holds the highest values, similar sequences and a random draw of the others, so the mix is not that of the screen.
# Test system: PF3D7_0420300 AP2 domain 1 (GST-tagged)
# Test: gcPBM binding intensity (ln(normalized median fluorescence intensity)); higher = stronger DNA binding
# In short: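 Binding intensity values are the highest Masliner-normalised natural-log median intensity among replicate spots of either probe orientation. The binding step lasted 1 h in 1× PBS with 1% milk, 0.2 mg/ml BSA, 0.5% salmon testes DNA and 0.03% Triton X-100, using GST-tagged P. falciparum DNA-binding domains expressed in E. coli on an Agilent 4 × 180k array of primer-extended double-stranded 36-bp intergenic genomic probes plus negative controls. Alexa488 anti-GST antibody and a 488 nm scan detected bound protein.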
row,Sequence,gcPBM binding intensity (ln)
1,AAATGAAAGAACAGCACACATATATATTATATATAA [CACACA_site2002],9.63
2,AAAAAAAAAAAACATACACACATACATACCTATATA [CACACA_site6575],9.78
3,ATATATACATATAACACACACATATATATATATATA [CACACA_site2575],9.56
4,AACACCCAAAAACACACACACATACATACATACATA [CACACA_site4411],9.98
5,AAAAAAATGAAACACACACACACATATATATATATA [CACACA_site1043],9.93
6,CCATAAAAAGGATACACACACACACGCACATATATA [CACACA_site6550],10.2
7,CTGAATGTATATATTTGTACATATATATATATATAT [XGTACX_site5557],9.16
8,ATTAATAAATAAATGACACACACACCCACAAAAAAA [CACACA_site8839],9.97
9,TCATATATTTATGTATGTACATATATATATAGATTA [XGTACX_site380],9.01
10,AACACAGATAAATTAACACACACACCCATATATATA [CACACA_site9310],10.1
11,TATAATAGTTCATAGGTGCAATATAATAAATTTATA [GTGCAC_site9573],9.13
12,ATATATATAAAACACACACACACATGTTTTAAAACT [CACACA_site78],10.2
13,GTTTAAAAAAATTATCAACTTTAAAAAGGTAACATT [XGTACX_negctrl_site203],8.99
14,TGATATTTTTCCATAGTGCAAAATATAGTAATGTAT,9.11
15,AATAAATATAAATACACACCCATATAAATATAAATA [CACACA_site7264],9.85
16,ATAAAATTTTATATGGGTACATAATATAATATATAT [XGTACX_site8160],9.21
17,TAAATATATATATACACACACATACACAAAAAAAAA [CACACA_site3580],10.1
18,TAAACATACCTATACACACACACACGCACACGCACA [CACACA_site6372],10.3
19,AGCACAGACGGACACACACACATATATATATATATA [CACACA_site4341],9.88
20,ATCAAAAGAAAACACACACACATACATATATATATA [CACACA_site3795],10.1
21,AAAAAAAAAAAAAAAAAAAAAAATATATATATATAT [XGTACX_negctrl_site33],9.26
22,AAAGAAAGAAAGAATACACACACACCGATATATATA [CACACA_site9246],10.2
23,TATGAAGAAAAGAATTGTACGATGTTTATTTTGTAT [XGTACX_site8614],9.22
24,CGTTTTCTATATCATTGTACATATTCATGTGTAAAT [XGTACX_site2741],9.24

row,Sequence,gcPBM binding intensity (ln)
1,TTTTAAGAATAAAATTGTACACATACATGTGTTCGC [XGTACX_site438],9.09
2,TTATATATAATATATACACACACATGTATATATAAA [CACACA_site8603],9.45
3,TTAATGGCAAAATAGGCACACACACCGATACATATA [CACACA_site8263],9.91
4,GGCAACATTTGAAACACACACACATACAAACAAACA [CACACA_site3307],9.97
5,TACATATATAAAAAAACACACACATATATATATATA [CACACA_site8315],9.54
6,GAAATATAATTTATTACACACATTTTAAAAAAATTC [CACACA_site1087],9.26
7,AAAAAAAAAAGACACACACACATATTTATTTATATA [CACACA_site6484],9.93
8,AAAAGTTTTATTTAAATGAATTAATCTTTACTATAT [CACACA_negctrl_site282],9.07
9,GGCCCAACTTCTTCTGACGAAAACGTAAATTGTGTG [XGTACX_negctrl_site533],9.22
10,TCATTCATATGTTACACACACACACGCACATAAAAA [CACACA_site7514],10.3
11,TTAATTATAATTATATGTACGAACTTTTTTTTTTTT [XGTACX_site6586],9.14
12,TAACCATACATACATACACACACACCCACATATATA [CACACA_site8951],10.1
13,TATAAGAGAATATATACACACAAAAATAAATACAGT [CACACA_site5000],10.3
14,TTAATATAAGCAAATACACACACACCGATATATATA [CACACA_site9269],10.2
15,AATATATAAACATATACACACAAAAACATATATATA [CACACA_site4855],10
16,GATTAAAATCAAAGGTGTACGCACAAATAAGTCCCA [XGTACX_site4360],9.3
17,ATCAACAAAACATACACACACATATAGATTTATATA [CACACA_site7415],10
18,AAAAAAAAAAGACACACACACACACTAATACATACA [CACACA_site6473],10.2
19,AAAAAAAAAAAAAACACACATACATACATACATATA [CACACA_site4121],9.74
20,ATCAAGCACGAACACACACACACACGCACGCCCACA [CACACA_site6308],10.2
21,AAAAAAAAAAAAAAAACACACAGAACAATATATAAA [CACACA_site4698],9.76
22,AAATAAAACAAACACACACACACATACACAAAAAAA [CACACA_site3849],10.2
23,TATACACATAGACACACACACATACACGCACATACA [CACACA_site6908],10.1
24,TCTCATAGTAGACACACACACACACGCACATATATA [CACACA_site6916],10.4

row,Sequence,gcPBM binding intensity (ln)
1,TACACAGACGGACACACACACACACTAGAAAAAAAA [CACACA_site4435],10
2,TATGTACAAATATGTACACACACACCGATATATATA [CACACA_site4487],9.96
3,GATATGAATATAGGTTGTACTATATATAAAGTATGT [XGTACX_site1877],9.35
4,AAAAAAAATTTTAATTGTACAAAAAAAAAAAATATA [XGTACX_site2259],8.91
5,CTATTTCATGGACACACACACACAAACAAACATATA [CACACA_site4696],10.2
6,ATAAAAATAACATATAAACACACATATATATATATA [CACACA_site9267],9.35
7,CCCATGCATTTTTGCACACACATATATTTATAAATA [CACACA_site6785],9.58
8,TCATAGTATAAACACACACACACACCCATATATATA [CACACA_site8512],10.3
9,TAATAATTATTGCACGCACACAAAAACCTATAGATT [CACACA_site2931],9.45
10,TATAAATAAATATACACACACACATATAAATATGTA [CACACA_site6504],10.1
11,GAACGAAACTTTCTTACACACATTGAAATTTTTTTC [CACACA_site1779],9.62
12,ATTAAAAGGGGGTTTACATGTGTGTGTGTAATATGG [TGCATGCA_negctrl_site293],10.2
13,TATATATATACCAACACACATACATATATATATATA [CACACA_site1795],9.46
14,TATATAGTAATATATACACACACTTGTCTTGTAAAA [CACACA_site990],9.56
15,CATTCAAACAAAAAAAGTACTCATCACATAATATAT [XGTACX_site1251],9.44
16,AAGAAAATTGTCTGAAGTACAAAACATTAATAATAT [XGTACX_site4864],9.27
17,TACTTTTATATGAATACACACAGGAATATATATATG [CACACA_site3568],9.48
18,GATATTAAAATATGTAGTACACATATTATATCATAT [XGTACX_site4167],9.18
19,TATAAATAAAGCAGTACACACATTTATTTTAGATAC [CACACA_site7566],9.61
20,AAATATATACTACCGATGCACTAAATATAAACACAT [GTGCAC_site9777],9.67
21,AAAAAAAAAAGACACACACACAAATACAAATACATA [CACACA_site6334],10
22,TTATATAACATTATTTGTACATATAAAATATGGATG [XGTACX_site8526],9
23,AATATATATAAATATTGTACAAAAATATATATATAT [XGTACX_site2910],9.26
24,ATCCTACTATGTTATACACACAATTACTTTTTTCTC [CACACA_site3712],9.86

row,Sequence,gcPBM binding intensity (ln)
1,AAAAAAAAAAAAAAAAAAAAATTTCAATTATATTGA [GTGCAC_negctrl_site642],8.91
2,AGAAAGGATATTATATGTACATATCTTTGTATTTTT [XGTACX_site5040],9.36
3,TAATTTTCTTTTTATCGTTTTTTTTTTTTTTTTTTT [XGTACX_negctrl_site432],9.02
4,GCATACATCAAGCACACACACACACGCACACGCACA [CACACA_site6311],10.3
5,CATATAAAAGGACACACACACACATATATATATATA [CACACA_site4674],10
6,TTTCGTAAAATGAAATGTACTCAAAAGTAAATATAA [XGTACX_site214],9.03
7,AATAAGAAAACAAATGCACACCATTTATATAGATTA [CACACA_site8261],9.56
8,TATAAAAGGAAACACACACACATATATATATATATA [CACACA_site939],9.74
9,GTAATAAGAATTATAGTGCAATGTAATACATTTATA,9.23
10,AATTCATTATATATACGTACATATTTCTGTATAAAA [XGTACX_site6371],9.24
11,TATATATTGCCCTTCACACACACACCGATATATATA [CACACA_site5390],10.2
12,GTTTCCTTAATATTCACACACATATCTATAATATAT [CACACA_site6959],9.87
13,TAAATTTATAGACACACACACATATAAATAAATATA [CACACA_site6530],10
14,TAATAGTTATAAAATACACACCAGGCATGATAAATG [CACACA_site4335],9.5
15,TATATATACACACACACATGCATGCCGATATATATA [TGCATGCA_site29],10.2
16,AAAAAAAATTCGTGTGTGCGCATATATAATATATAA,9.6
17,AAAAAAAAAAAACACACACACAAATACAAATACATA [CACACA_site415],10.2
18,CTTATATATACATATACACACACACCCATATATATA [CACACA_site8705],10.1
19,TATATAAAGATATATACACACAAAAAAAAAAAAAAA [CACACA_site6778],9.32
20,CATACACCCCAACACACACACACACCCATATATAAT [CACACA_site8097],10.4
21,TAATAATAGAAACACACACACATAGACATATATATA [CACACA_site1307],10.1
22,TTAGATATAAAAGCATGTACTTGTATAAAATATATA [XGTACX_site8272],9.16
